According to PubChem BioAssay AID1159580 (chemical genetic matrix, 2015):
Where “and” joins values, the source holds several entries; their conditions need not be identical. Equal entries are not always repeated. About 2,000 (36%) of roughly 5,500 compounds were called active. Inconclusive results (about 18%) are left out. No stated cut-off is given here; in the data, active means normalized growth mostly below about 0.91 (no sharp cut-off); inconclusive means no clear call, values can overlap the other calls; inactive means mostly above about 0.92. This is one part of the list.

Test: chemical genetic growth profiling, strain panel (AID 1159580);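 further: tested at 20 µM; growth read once vehicle control cultures reached saturation at 30 °C; 1 = growth at the plate median or of vehicle wells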
Conditions: S. cerevisiae deletion strains, growth OD

Measured: normalized growth

NCCCN
inactive: locus YAL021C, strain ccr4, stronger effect = lower value 1.02 | locus YAL026C, strain drs2, stronger effect = lower value 0.984 | locus YAL030W, strain snc1, stronger effect = lower value 0.989 | locus YBL061C, strain skt5, stronger effect = lower value 0.989 | locus YBR009C, strain hhf1, stronger effect = lower value 0.988 | locus YBR021W, strain FUR4, stronger effect = lower value 0.996 | locus YBR023C, strain chs3, stronger effect = lower value 0.982 | locus YBR171W, strain sec66, stronger effect = lower value 0.957 | locus YBR229C, strain ROT2, stronger effect = lower value 0.99 | locus YBR231C, strain swc5, stronger effect = lower value 0.984 | locus YBR279W, strain paf1, stronger effect = lower value 1 | locus YCL011C, strain gbp2, stronger effect = lower value 0.973 | locus YCL016C, strain dcc1, stronger effect = lower value 1 | locus YCL029C, strain bik1, stronger effect = lower value 0.984 | locus YCL061C, strain MRC1, stronger effect = lower value 1.01 | locus YCL069W, strain vba3, stronger effect = lower value 0.973 | locus YCR088W, strain abp1, stronger effect = lower value 0.982 | locus YDL005C, strain med2, stronger effect = lower value 0.977 | locus YDL035C, strain GPR1, stronger effect = lower value 1.03 | locus YDL040C, strain nat1, stronger effect = lower value 0.986 | locus YDL074C, strain BRE1, stronger effect = lower value 1.01 | locus YDL101C, strain DUN1, stronger effect = lower value 0.994 | locus YDL185W, strain tfp1, stronger effect = lower value 0.983 | locus YDL192W, strain arf1, stronger effect = lower value 0.998 | locus YDR001C, strain nth1, stronger effect = lower value 0.99 | locus YDR069C, strain doa4, stronger effect = lower value 0.987 | locus YDR101C, strain arx1, stronger effect = lower value 0.976 | locus YDR137W, strain rgp1, stronger effect = lower value 1.02 | locus YDR159W, strain sac3, stronger effect = lower value 0.961 | locus YDR162C, strain NBP2, stronger effect = lower value 1.01 | locus YDR195W, strain ref2 0.981 | locus YDR297W, strain sur2, stronger effect = lower value 0.996 | locus YDR318W, strain mcm21, stronger effect = lower value 1.01 | locus YDR334W, strain swr1, stronger effect = lower value 0.962 | locus YDR335W, strain msn5, stronger effect = lower value 0.987 | locus YDR388W, stronger effect = lower value 0.993 | locus YDR392W, strain spt3, stronger effect = lower value 0.964 | locus YDR502C, strain sam2, stronger effect = lower value 0.997 | locus YEL003W, strain gim4, stronger effect = lower value 0.976 | locus YEL037C, strain rad23, stronger effect = lower value 0.98 | locus YEL061C, strain CIN8 (second series), stronger effect = lower value 0.965 | locus YEL061C, strain CIN8, stronger effect = lower value 0.997 | locus YER015W, strain faa2, stronger effect = lower value 0.992 | locus YER016W, strain bim1, stronger effect = lower value 0.989 | locus YER110C, stronger effect = lower value 0.979 | locus YER111C, strain swi4, stronger effect = lower value 0.964 | locus YER155C, strain BEM2 (second series), stronger effect = lower value 0.966 | locus YER155C, strain BEM2, stronger effect = lower value 0.982 | locus YER167W, strain BCK2, stronger effect = lower value 0.989 | locus YFR010W, strain ubp6, stronger effect = lower value 0.958 | locus YGL078C, strain dbp3, stronger effect = lower value 0.999 | locus YGL086W, strain mad1, stronger effect = lower value 0.983 | locus YGL167C, strain pmr1, stronger effect = lower value 0.983 | locus YGL173C, strain kem1, stronger effect = lower value 0.972 | locus YGL227W, strain vid30, stronger effect = lower value 0.986 | locus YGL240W, strain doc1, stronger effect = lower value 0.979 | locus YGL248W, strain PDE1, stronger effect = lower value 1.01 | locus YGL253W, strain hxk2, stronger effect = lower value 0.968 | locus YGR078C, strain PAC10, stronger effect = lower value 1 | locus YGR135W, strain pre9, stronger effect = lower value 1.01 | locus YGR252W, strain gcn5, stronger effect = lower value 1.08 | locus YHR013C, strain ard1, stronger effect = lower value 0.972 | locus YHR027C, strain rpn1, stronger effect = lower value 1.01 | locus YHR030C, strain SLT2, stronger effect = lower value 0.997 and 0.973 | locus YHR079C, strain IRE1 (second series), stronger effect = lower value 0.994 | locus YHR079C, strain IRE1, stronger effect = lower value 0.976 | locus YHR094C, strain hxt1, stronger effect = lower value 0.979 | locus YHR129C, strain ARP1, stronger effect = lower value 1 | locus YHR142W, strain chs7, stronger effect = lower value 0.976 | locus YHR200W, strain rpn10, stronger effect = lower value 0.993 | locus YIL066C, strain RNR3, stronger effect = lower value 0.995 | locus YIL073C, strain SPO22, stronger effect = lower value 1.06 | locus YIL125W, strain kgd1, stronger effect = lower value 0.991 | locus YIR030C, strain dcg1, stronger effect = lower value 0.992 | locus YJL092W, strain hpr5, stronger effect = lower value 0.969 | locus YJL095W, strain BCK1 (second series), stronger effect = lower value 0.984 | locus YJL095W, strain BCK1, stronger effect = lower value 1.05 and 1.04 | locus YJL115W, strain asf1, stronger effect = lower value 0.956 | locus YJL129C, strain trk1, stronger effect = lower value 0.995 | locus YJL134W, strain LCB3, stronger effect = lower value 1 | locus YJL154C, strain vps35, stronger effect = lower value 0.981 | locus YJL164C, strain tpk1, stronger effect = lower value 1.01 | locus YJL166W, strain qcr8, stronger effect = lower value 0.989 | locus YJL168C, strain set2, stronger effect = lower value 0.983 | locus YJL187C, strain SWE1 (second series), stronger effect = lower value 1.01 | locus YJL187C, strain SWE1, stronger effect = lower value 1 | locus YJR043C, strain POL32, stronger effect = lower value 1.03
